CRFBP-R2 block: CRF-BP/CRF-R2 complex antagonism; AID 588475; inhibition, % at 11.8 µM; 350,000 compounds, 0.59% hits; HEK293 CRF-R2/CRF-BP, CRF-induced calcium fluorescence;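 active = inhibition of the ligand-induced calcium signal above about 50% at the single tested concentration, limit read from the data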
MEKK2wt PB1 HTS: raises or lowers MEK5 binding to wildtype human MEKK2 PB1 domain; 290,000 compounds, 1.1% hits; Q9Y2U5; AID 1531; binding response (% of control), % at 10 µM; bead flow cytometry, Alexa488-MEK5 binding to MEKK2 WT; actives lie on both sides; in the data active = binding response below about 67% or above about 130%
MEKK3 PB1 HTS: modulators (inhibitors or enhancers) of MEK5 binding to human MEKK3 PB1 domain; Q99759; bead-based flow cytometry, Alexa488-MEK5 binding to MEKK3; actives lie on both sides; 0 = blocked by unlabeled MEK5, 100 = vehicle; binding response (% of control), % at 10 µM; 290,000 compounds, 1.4% hits;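 active = binding response more than 3 SD above or below the average of its plate-row segment, actives on both sides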;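 note: Alexa488 bead fluorescence after subtracting the streptavidin-only scavenger bead signal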
Target sequence (Q99759 whole entry, looked up, the tested form may be a part): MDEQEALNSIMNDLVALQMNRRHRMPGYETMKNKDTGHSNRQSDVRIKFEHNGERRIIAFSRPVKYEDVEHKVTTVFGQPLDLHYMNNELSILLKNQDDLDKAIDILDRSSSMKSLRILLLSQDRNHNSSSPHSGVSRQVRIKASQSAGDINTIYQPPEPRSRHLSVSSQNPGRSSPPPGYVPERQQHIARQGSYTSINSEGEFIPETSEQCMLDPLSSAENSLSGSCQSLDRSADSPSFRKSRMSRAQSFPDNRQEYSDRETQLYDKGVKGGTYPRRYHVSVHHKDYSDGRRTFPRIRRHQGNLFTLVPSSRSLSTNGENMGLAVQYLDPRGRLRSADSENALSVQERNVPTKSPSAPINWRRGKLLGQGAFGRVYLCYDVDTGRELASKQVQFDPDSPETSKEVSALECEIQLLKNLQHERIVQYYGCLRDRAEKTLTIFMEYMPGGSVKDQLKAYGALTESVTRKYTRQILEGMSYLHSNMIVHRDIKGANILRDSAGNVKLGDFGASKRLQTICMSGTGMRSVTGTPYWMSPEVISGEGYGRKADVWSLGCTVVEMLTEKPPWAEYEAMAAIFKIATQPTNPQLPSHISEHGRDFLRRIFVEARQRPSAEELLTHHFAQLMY
CRFR2-BP ag: agonists of human CRF-binding protein/CRF-R2 receptor complex; HEK293 CRF-R2/CRF-BP, calcium dye fluorescence (FLIPR); percent of saturating CRF peptide response; activation, % at 13.2 µM; 350,000 compounds, 0.46% hits;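 active = activation of at least 50%, plus an integration ratio under a set limit after plate pattern correction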;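 note: plate controls were neutral control wells without compound for no effect and CRF at EC100 for full effect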
ABCB6 inh 2: human ABCB6 transporter inhibition; Q9NP58; AID 602162; K562-ABCB6 porphyrin accumulation, flow cytometry, 1 h; active compounds read low; fluorescence ratio to DMSO, % at 10 µM; 360,000 compounds, 0.19% hits;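 active = fluorescence ratio to DMSO below 75%, the collection mean minus 3 SD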;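 note: signal is porphyrin accumulated inside mitochondria; 100% equals median channel fluorescence of DMSO control wells; lower ratio means ABCB6 inhibition with less porphyrin fluorescence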
MEKK2mut PB1 HTS: signal of MEK5 binding to mutant human MEKK2 PB1 domain; bead flow cytometry, Alexa488-MEK5 binding to MEKK2 mutant; percent response, % at 10 µM; 290,000 compounds, 0.35% hits; in the data active = percent response above about 24%, passing the limit was not always enough
* = called active by the depositor; · = no result given; [ ] = another dose, or the depositor's remark. In the library only some 2.9% were active in any assay of this set; here they are far more common.

SMILES	CRFBP-R2 block	MEKK2wt PB1 HTS	MEKK3 PB1 HTS	CRFR2-BP ag	ABCB6 inh 2	MEKK2mut PB1 HTS
CCN1CCSc2ccc(C(=O)NCc3ccccc3F)cc21	-317	97	101	280*	99	0
CCc1noc(C)c1C(=O)Nc1nnc(C2CCCCC2)s1	·	93	99	·	·	-4
CCOC(=O)CSc1nc(N2CCOCC2)c2c(c1C#N)CC(C)(C)N(C)C2	-112	100	101	196*	103	0
Nc1c(S(=O)(=O)c2ccccc2)c2nc3ccccc3nc2n1Cc1ccco1	-77	95	102	65*	95	-1
COc1ccccc1N(CC(=O)NCCSc1ccccn1)S(=O)(=O)c1ccccc1	-1	101	101	-1	94	0
O=C(NCC1CCCO1)c1onc(CSc2cccc3ccccc23)c1C(=O)O (stereo not drawn)	50*	108	99	-5	92	5
CCN(CC)C1Oc2cc3c(cc2C(c2cccc(OC)c2O)C1C)OCO3 (stereo not drawn)	120*	·	·	0	97	·
CC(=O)c1c(N2CCCCC2)nc(=S)n(Cc2ccccc2)c1C	108*	99	105	0	99	-1
Cc1ccccc1NS(=O)(=O)c1ccc(F)cc1	3	97	91	3	97	-7
C=CCN1C(=O)/C(=C2/Sc3ccc(OC)cc3N2CC)SC1=S	-39	84	96	68*	103	-4
CCN(C[C@H]1N[C@@](Cc2ccccc2)(C(=O)OC)[C@H]2C(=O)N(Cc3ccccc3)C(=O)[C@@H]12)C(=O)COc1ccccc1	11	·	·	0	98	·
NC1=NC(c2cccc(Cl)c2)N(CCc2ccc(F)cc2)C(N)=N1 (stereo not drawn)	1	112	102	0	99	9
C/[N+]([O-])=C\c1cccc(OCCN2CCN(c3ncc(C(F)(F)F)cc3Cl)CC2)c1	-1	105	103	0	83	4
CNC[C@H]1Oc2ccc(NC(=O)C3CCCCC3)cc2CC(=O)N([C@H](C)CO)C[C@@H]1C	2	·	·	2	102	·
NS(=O)(=O)c1ccc(CNC(=S)Nc2ccc(F)c(Cl)c2)cc1	-39	93	95	-1	113	-7
O=[N+]([O-])c1ccc(NN=Cc2ccc3c(c2)OCO3)nc1	-8	·	·	2	100	·
Cn1c2ccccc2c(=O)c2c(=O)n(C3CCCCC3)c(-c3cccs3)nc21	-18	92	99	116*	95	-1
O=c1[nH]c2cc3c(cc2cc1C(c1nnnn1C1CCCCC1)N1CCSCC1)OCCO3 (stereo not drawn)	-80	·	·	54*	104	·
Cc1ccc(S(=O)(=O)CCc2nnc(NC(=O)c3cnccn3)s2)cc1	-13	107	109	3	98	9
CCOc1cc(N(CC)CC)ccc1/C=C(/C#N)c1nc2ccccc2[nH]1	-171	·	·	97*	252	·
COc1cc(OC)c(C2N(c3ccc(Cl)cc3)C(=O)C3CCCN32)cc1OC (stereo not drawn)	-10	10*	96	1	95	13
CCOc1ncccc1C(=O)OCC(=O)Nc1ccc(C)c(S(=O)(=O)N2CCOCC2)c1	4	89	103	0	102	-6
Cc1ccsc1/C=C1\Oc2cc(O)ccc2C1=O	-32	·	·	72*	129	·
CS(=O)(=O)c1ccc(S(=O)CC(=O)OCc2ccccc2)c([N+](=O)[O-])c1 (stereo not drawn)	53*	68	66	5	108	-12
COC(=O)c1cc(C(=O)OC)cc(N2C(=O)CC(NNC(=O)c3ccccc3Br)C2=O)c1 (stereo not drawn)	23	92	94	-1	87	1
SMILES	CRFBP-R2 block	MEKK2wt PB1 HTS	MEKK3 PB1 HTS	CRFR2-BP ag	ABCB6 inh 2	MEKK2mut PB1 HTS
Cc1ccc(NC(=O)CSc2nnc(Cn3cnc4ccccc43)o2)c(C)c1	59*	105	102	-3	91	7
Cc1ccc(C(=O)N(Cc2sccc2C)C2CCS(=O)(=O)C2)cc1 (stereo not drawn)	50*	104	103	-14	99	7
Cn1cccc1C(=O)NCCc1ccccc1	-4	97	99	0	91	-3
c1ccc(CCn2cccc2)nc1	-7	·	·	1	97	·
Cn1cc(/C=C2\SC(=S)N(NC(=O)c3cccc(Cl)c3)C2=O)c2ccccc21	-33	48*[inhibitor]	88	36	117	-9
Cc1ccc(S(=O)(=O)NCc2ccncc2)c(C)c1C	-8	94	95	53*	93	-8
CCCNC(=O)C(Cc1cccc(C#N)c1)NC(=O)c1cccc([N+](=O)[O-])c1 (stereo not drawn)	-3	·	·	-3	99	·
CCCOc1ccc(C(=O)NNC(=S)NC(=O)c2ccco2)cc1	-15	99	99	137*	88	-1
O=c1c2ccccc2sc2ccc(NCCCN3CCOCC3)cc12	-100	131	105	102*	153	7
O=C(OCCN1C(=O)c2ccccc2C1=O)c1cccc(OC(F)F)c1	100*	103	107	-3	98	16
CC(=O)Nc1cccc(-c2ccnc3c2CC(C)(C(=O)Nc2cccc(C(C)=O)c2)O3)c1 (stereo not drawn)	·	·	·	·	97	·
O=C(OCCN1C(=O)c2cccc3c(N4CCOCC4)ccc(c23)C1=O)c1ccc(Cl)cc1	-374	81	99	366*	155	-16
Cc1ccc(Cc2c(C)nc3nc(SCC(=O)NCCCN4CCCC4)nn3c2C)cc1	-1	147*	109	0	98	21
CC(C)CC1(C2CCCC2)NC(=O)NC1=O (stereo not drawn)	3	·	·	-1	95	·
COc1ccc2nc(N(CCN(C)C)C(=O)c3ccc4ccccc4c3)sc2c1	-21	132	101	3	103	8
C=CCN1C(=O)/C(=c2\sc3nc(=O)c(Cc4ccc(OC)c(OC)c4)nn3c2=O)c2ccccc21	-3	78	79	0	11*	-11
COc1ccc(NS(=O)(=O)c2ccc(N3CCOCC3)c(NC(=O)C(C)C)c2)cc1	100*	100	102	2	91	1
Cc1nn(-c2ccccc2)c(C)c1C(=O)OCC(=O)N(C)c1c(N)n(Cc2ccccc2)c(=O)[nH]c1=O	6	·	·	0	101	·
Cc1ccc(CCNC(=O)C2CCCN(S(=O)(=O)N3CC(C)CC(C)C3)C2)cc1 (stereo not drawn)	85*	96	101	1	95	-1
O=C(CN1C(=O)NC2(CCCC2)C1=O)c1ccc(Cl)s1	54*	·	·	-2	102	·
CN(C)c1ccc2c(c1)OC(N)=C(C#N)C2c1cccc(F)c1 (stereo not drawn)	-176	·	·	79*	132	·
O=C(NCCN1CCOCC1)c1cc(-c2ccc(F)cc2)nc2ccccc12	-8	·	·	1	90	·

Screening data deposited in PubChem by several laboratories.
